Structures can show the parent of a compound that is named as a salt.

The test system of this assay is HEPG2. Description: Euclidean distance of Cell Painting phenotypic profile (signed KS, 77 features) to DMSO centroid (dimensionless distance); 5 or 10 uM (library dependent); higher = stronger phenotypic change vs DMSO (phenoactivity). The settings on record: 48 h. In a few lines: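 Five cancer lines, together with a healthy fibroblast line, received library compounds for 48 h at a library-dependent 10 or 5 uM and 0.1% DMSO final. Harmony then derived 77 features from confocal 20X images (9 fields/well) of the stained cells, scoring each as a signed Kolmogorov-Smirnov statistic against same-plate vehicle wells. After plate-position correction, correlation weighting and replicate averaging at the top dose, phenoactivity was taken as each profile's Euclidean distance to the median vehicle profile.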
Consider `Cc1cc(Nc2nc(N[C@@H](C)c3ccc(F)cc3)c(C#N)cc2F)n[nH]1`, for which the Euclidean distance amounted to 2.18.

Turning to `CC1(C)S[C@@H]2[C@H](NC(=O)[C@H](N)c3ccc(O)cc3)C(=O)N2[C@H]1C(=O)O` [Amoxicillin Sodium], the Euclidean distance was determined as 1.08.

Compound `CONC(=O)Nc1ccc(-c2sc3c(c2CN(C)C)c(=O)n(-c2ccc(OC)nn2)c(=O)n3Cc2c(F)cccc2F)cc1` [Relugolix] gave an Euclidean distance of 0.841.

As for `CCCCCCCCN=C(N)NC(N)=NCc1ccc(Cl)c(Cl)c1` [Olanexidine Hydrochloride semihydrate], the Euclidean distance came out at 3.98. Regarding `N[C@@H](CC(=O)O)C(=O)O` [L-aspartic Acid], the Euclidean distance came to 0.455.

With `O=C(c1ccc(F)c(F)c1Nc1ccc(I)cc1F)N1CC(O)([C@@H]2CCCCN2)C1` [Cobimetinib (GDC-0973. RG7420)], the Euclidean distance stood at 5.18. As to `CN(C)CCN1C(=O)c2cccc3cc(N)cc(c23)C1=O` [Amonafide], the Euclidean distance came out at 4.06. The figure for `Nc1nc(NC2CC2)c2ncn([C@H]3C=C[C@@H](CO)C3)c2n1` [Abacavir sulfate] is 0.688. The figure for `CC(C)(C)NCC(O)c1ccc(O)c(CO)c1` (centres undefined) [Salbutamol Sulfate] is 1.31. Turning to `CCOc1cc(N)c([N+](=O)[O-])cc1C(=O)NC1CCN(CC2CC=CCC2)CC1` (centres undefined) [Cinitapride Hydrogen Tartrate], the Euclidean distance is 0.924. In the case of `CN1CCC(=C2c3ccccc3CCc3cccnc32)CC1` [Azatadine dimaleate] it was 0.437; in that of `O=C1c2ccc(Nc3ccc(F)cc3F)cc2CCc2ccc(OC[C@H](O)CO)cc21` [Skepinone-L], 0.828; in that of `CCc1nc(C(N)=O)c(Nc2ccc(N3CCC(N4CCN(C)CC4)CC3)c(OC)c2)nc1NC1CCOCC1` [Gilteritinib (ASP2215)], 3.86. In the case of `O=C(O)c1cc(=O)c2ccccc2o1` [Chromocarb] it was 0.887; in that of `CCCCCCCCCCCCCCCCCCOCC(O)CO` (centres undefined) [Batyl alcohol], 0.262; in that of `CC(C)c1nc(CN(C)C(=O)N[C@H](C(=O)N[C@@H](Cc2ccccc2)C[C@H](O)[C@H](Cc2ccccc2)NC(=O)OCc2cncs2)C(C)C)cs1` [Ritonavir], 1.58. In the case of `CSc1nc2cc(Cl)c(Oc3cccc(Cl)c3Cl)cc2[nH]1` [Triclabendazole] it was 1.43.

Take `CCNC(=O)[C@@H]1CCCN1C(=O)[C@H](CCCNC(=N)N)NC(=O)[C@H](CC(C)C)NC(=O)[C@@H](CC(C)C)NC(=O)[C@H](Cc1ccc(O)cc1)NC(=O)[C@H](CO)NC(=O)[C@H](Cc1c[nH]c2ccccc12)NC(=O)[C@H](Cc1c[nH]cn1)NC(=O)[C@@H]1CCC(=O)N1` [Leuprolide Acetate]: the Euclidean distance worked out at 0.515. In turn, `CC(=O)Oc1ccc(C(c2ccc(OC(C)=O)cc2)c2ccccn2)cc1` [Bisacodyl] yielded an Euclidean distance of 0.712. The figure for `O=C(CCc1ccc(O)cc1)c1c(O)cc(O)cc1O` [Phloretin] is 1.23. As to `CC1(C)S[C@@H]2[C@H](NC(=O)[C@H](N)c3ccccc3)C(=O)N2[C@H]1C(=O)O` [Ampicillin Trihydrate], the Euclidean distance stood at 0.667. Take `OC(CCN1CCCC1)(c1ccccc1)C1CCCCC1` (centres undefined) [Procyclidine HCl]: the Euclidean distance turned out to be 1.33.

Consider `CCN1C(=O)NC(c2ccccc2)C1=O` (centres undefined) [Ethotoin], for which the Euclidean distance was found to be 0.528. The figure for `NCCCCCNCC12CC3CC(CC(C3)C1)C2` [IEM 1754 dihydrobroMide] is 2.44. The figure for `CCN(CC)CC(=O)Nc1c(C)cccc1C` [Lidocaine hydrochloride] is 0.656; for `O=C1c2c(O)cccc2Cc2cccc(O)c21` [Dithranol] it is 0.979; for `Cc1ccc(/C(=C\CN2CCCC2)c2cccc(/C=C/C(=O)O)n2)cc1` [Acrivastine] it is 0.729. In the case of `C=C(C)[C@@H]1CC[C@]2(CO)CC[C@]3(C)[C@H](CC[C@@H]4[C@@]5(C)CC[C@H](O)C(C)(C)[C@@H]5CC[C@]43C)[C@@H]12` [Betulin], the Euclidean distance is 0.765. Regarding `COc1ccc2[nH]cc(CCNC(C)=O)c2c1` [Melatonin], the Euclidean distance stood at 0.681.

In the case of `CO/N=C(\C(=O)N[C@@H]1C(=O)N2C(C(=O)OCOC(=O)C(C)(C)C)=C(/C=C\c3scnc3C)CS[C@H]12)c1csc(N)n1` [Cefditoren Pivoxil], the Euclidean distance worked out at 2.12.

Turning to `N=C(N)c1ccc(N=NNc2ccc(C(=N)N)cc2)cc1` [Diminazene Aceturate], the Euclidean distance is 2.06.

In turn, `CN[C@H](CC(C)C)C(=O)N[C@H]1C(=O)N[C@@H](CC(N)=O)C(=O)N[C@H]2C(=O)N[C@H]3C(=O)N[C@H](C(=O)N[C@H](C(=O)O)c4cc(O)cc(O)c4-c4cc3ccc4O)[C@H](O)c3ccc(c(Cl)c3)Oc3cc2cc(c3O[C@@H]2O[C@H](CO)[C@@H](O)[C@H](O)[C@H]2O[C@H]2C[C@](C)(N)[C@H](O)[C@H](C)O2)Oc2ccc(cc2Cl)[C@H]1O` [Vancomycin HCl] gave an Euclidean distance of 0.611. For `CC(C)c1c(C(=O)Nc2ccccc2)c(-c2ccccc2)c(-c2ccc(F)cc2)n1CC[C@@H](O)C[C@@H](O)CC(=O)O` [atorvastatin], the Euclidean distance turned out to be 0.836.

`C[C@@H]1CC(=O)NN=C1c1ccc(NN=C(C#N)C#N)cc1` [Levosimendan] gave an Euclidean distance of 0.487.

As to `CCN1CCCC1CNC(=O)c1cc(S(=O)(=O)CC)c(N)cc1OC` (centres undefined) [Amisulpride], the Euclidean distance was found to be 0.566. With `NS(=O)(=O)NCCNc1nonc1/C(=N/O)Nc1ccc(F)c(Br)c1`, the Euclidean distance was determined as 0.971. Compound `CCCCOCCOCCOCc1cc2c(cc1CCC)OCO2` [Piperonyl butoxide] gave an Euclidean distance of 1.06.

Regarding `CCN(CC)CCNC(=O)c1ccc(N)cc1` [Procainamide HCl], the Euclidean distance is 0.326. The figure for `CN1[C@@H]2CC[C@H]1C[C@@H](OC(c1ccccc1)c1ccccc1)C2` [Benztropine mesylate] is 1.19.

Values taken from the supplement of paper PMC10127200.
